The whole screen tested about 69,000 compounds, of which about 8,600 (12%) showed an effect of 50% or more. What follows is part of a selection rich in strong results, with near analogues and random picks from the rest.

The assay deals with Plasmodium berghei. Nature of the assay: Screen against P. berghei liver stage (PbLuc), transformed with Luciferase, at 10uM. It is filed as functional, HepG2. The conditions noted are these: tested at 10 uM.
In the case of `Cc1cc(O)c(OCC(=O)/N=c2\[nH]c(C)c(C)s2)cn1`, the INHIBITION is reported as -69.4%.

With `COc1c(CNCc2ccnc(N(C)C)c2)c(C(C)C)nn1C`, the INHIBITION amounted to 9.47%.

On to `CS(=O)(=O)NCCN1CCCC1c1noc(C2CC2)n1` (stereo not drawn), for which the INHIBITION is 0.914%.

As to `Cc1ccccc1CSc1nc(N)cc(N2CCOCC(CO)C2)n1` (stereo not drawn), the INHIBITION came out at 46.6%.

With `CCc1nc(C2CCCN2C(=O)c2cnc[nH]2)no1` (stereo not drawn), the INHIBITION is 37.9%.

For the molecule `Cc1noc([C@H]2C[C@H]3OCC[C@H]3N(Cc3scnc3C)C2)n1`, the INHIBITION was found to be 0.777%.

As to `O=C(NCc1csc(-c2cnccn2)n1)c1cnn2c1CCCC2`, the INHIBITION is 8.7%.

`Cc1cc(NCCCNS(C)(=O)=O)nc2ccccc12`: the INHIBITION stood at 62%.

On to `Cc1cc(NC(=O)CN2CCC(N3CCNC3=O)CC2)on1`, for which the INHIBITION was -71.2%.

Take `OCCOCc1nnn2c1CN(c1ncccn1)CCC2`: the INHIBITION was 43.8%.

As to `CCc1noc(CN2CCN(C(=O)N(CC)CC)CC2)n1`, the INHIBITION is given as -7.31%.

As for `Cc1cnn(CCCn2ncc(N3CCC(CN)C3)cc2=O)c1` (stereo not drawn), the INHIBITION turned out to be 66.5%.

On to `CN1CCC(Cc2nc(-c3cnccn3)n(Cc3ccccc3)n2)CC1`, for which the INHIBITION is listed as -14.3%.

For `O=S(=O)(NCC1COc2ccccc2C1)N1CCCCC1` (stereo not drawn), the INHIBITION is given as -7.71%.

Consider `Cc1noc(-c2ccnc(N3CCN(C4CCOCC4)CC3)c2)n1`, for which the INHIBITION came out at 10.7%.

Take `c1ccc2c(N3CCCC3Cn3cccn3)ncnc2c1` (stereo not drawn): the INHIBITION turned out to be 76.9%.

Turning to `CN1CCOC(CN(C(=O)CCCn2cccn2)c2nccs2)C1` (stereo not drawn), the INHIBITION worked out at -14.6%.

With `Cc1nc(N)sc1C(=O)N1CCC(C(O)Cc2ccccc2)CC1` (stereo not drawn), the INHIBITION was determined as 46.7%.

As to `O=C(NCC1CCC2(CCNCC2)CO1)c1ccno1` (stereo not drawn), the INHIBITION worked out at 5.36%.

`CNc1cc(-c2ccc(COCCN)cc2)c2cc[nH]c2n1`: the INHIBITION is -8%.

On to `O=c1ccc(-c2ccccc2F)nn1CN1CCCCCC1`, for which the INHIBITION is on record as -22.9%.

Take `Cn1cncc1CN1CC[C@](C)(O)[C@@H](Oc2cccc(F)c2)C1`: the INHIBITION is given as 21.9%.

On to `COc1cc(N2CCCC(c3nccn3CCN(C)C)C2)nc(N)n1` (stereo not drawn), for which the INHIBITION worked out at -40.3%.

For the molecule `Cc1ncc(CN2CCC(c3nc4cc(Cl)ccc4o3)CC2)s1`, the INHIBITION was 83.3%.

In the case of `CCC(C)NC(=O)c1cc(S(=O)(=O)N(C)C)c(C)s1` (stereo not drawn), the INHIBITION is reported as 19.5%.

Regarding `Cc1cc(NC(=O)CN2CCn3c(nnc3C(C)C)C2)n(C)n1`, the INHIBITION turned out to be 22.2%.

As to `CC(C)c1cc(O)nc(C2CCCN2C(=O)C2CC2)n1` (stereo not drawn), the INHIBITION was -9.32%.

Regarding `COc1ccccc1CC(=O)NC(C)c1nc2cccnc2n1C(C)C` (stereo not drawn), the INHIBITION is -29.8%.

Turning to `O=C(NCc1ccco1)[C@@H]1CCO[C@@H]2CCN(c3ncccn3)C[C@H]21`, the INHIBITION was 17.1%.

Turning to `COc1ccccc1CNc1ncc(-c2cc(C)no2)c(C(C)C)n1`, the INHIBITION was 79.7%.

For `Cc1csc2c(C3CCN(CCOc4ccccc4F)CC3)nc(C)n12`, the INHIBITION is listed as 54%.

Regarding `CN1CCN(c2nc(-c3cnn(C)c3)cs2)CC1`, the INHIBITION amounted to -1.45%.

As to `CN(C)c1ncc(CNC(=O)Nc2ccc(C(F)(F)F)cc2)n1C`, the INHIBITION is reported as 78.6%.

With `Cc1cnc(CCN(C)C(=O)c2ccc(O)nc2C)s1`, the INHIBITION is listed as 60.2%.

On to `c1cnc2c(c1)cc([C@H]1CCCO1)n2CCN1CCOCC1`, for which the INHIBITION is on record as 30.1%.

Turning to `Cc1cnn(C2CCCN(C(=O)Cc3n[nH]c4ccccc34)C2)c1` (stereo not drawn), the INHIBITION is recorded as 33.7%.

Take `CN1CCC2(CC1)CN(C(=O)c1cnccn1)Cc1ccccc12`: the INHIBITION is given as 18.3%.

For the molecule `c1cc(CN2CCC(c3nnc4n3CCCCC4)CC2)c2nonc2c1`, the INHIBITION is on record as 64.4%.

As for `CN1CC(=O)N(c2ccsc2)CC12CCN(S(C)(=O)=O)C2` (stereo not drawn), the INHIBITION stood at -12.2%.

Turning to `CCc1ncnc2c1CCN(C(=O)c1ccncc1F)CC2`, the INHIBITION stood at -49.3%.

Take `CC(C)NC(=O)N1CCC2(CC1)Cc1ccccc1CN(C)C2=O`: the INHIBITION was -6.25%.

On to `Cc1nc(-c2ccsc2)ccc1C(=O)NCCCN1CCOCC1`, for which the INHIBITION is on record as 25.315%.

For the molecule `CCN(CCN(C)C)c1nc(CCN)nc2sc(C)c(C)c12`, the INHIBITION is listed as 71%.

With `CCC1c2ccsc2CCN1Cc1cc2c(cc1OC)OCCO2` (stereo not drawn), the INHIBITION was determined as 69.4%.

Consider `O=C(CCc1ccccn1)N1CCCC1`, for which the INHIBITION was -8.11%.

Turning to `CCNc1nc2cn(-c3ccc(C)c(C)c3)c(=O)c-2c[nH]1`, the INHIBITION was determined as -31.1%.

For the molecule `Cn1ccc2c(C(=O)N3CC[C@@]4(O)CCCC[C@H]4C3)cccc21`, the INHIBITION amounted to 1.62%.

Regarding `CCn1cc(C(=O)N2CCCC3(CCC(=O)N(CCC(C)C)C3)C2)cn1` (stereo not drawn), the INHIBITION was found to be -47.8%.

For the molecule `CC(=O)c1c(F)cccc1N1CCC(C(N)=O)CC1`, the INHIBITION is -13.1%.

`NC(=O)NC(=O)CCSCc1coc(-c2cccc(Cl)c2)n1`: the INHIBITION was 5.91%.

With `CN(C)Cc1cncc2c1CCN(Cc1ccoc1)C2`, the INHIBITION is 24.9%.

Regarding `FC(F)CN1CCC(NCCc2ccc(-n3cccn3)cc2)CC1`, the INHIBITION is listed as 6.83%.

`Cc1occc1C(=O)N1CCC2(CCCN(Cc3nccs3)C2)C1` (stereo not drawn): the INHIBITION came out at -58.3%.

Regarding `COc1ccc(C2CCN(CCCC#N)CC2)cc1`, the INHIBITION stood at 63.5%.

In the case of `CCn1ncc2c1CN(C(=O)c1cscn1)CC2COC` (stereo not drawn), the INHIBITION is on record as 45.1%.

On to `CCNC(=O)c1ccoc1CN1c2ccccc2CC1C` (stereo not drawn), for which the INHIBITION is given as -3.19%.

Consider `O=C(O)c1c(-c2cccnc2)ncc2c1CCN(Cc1ccccn1)C2`, for which the INHIBITION is reported as -33.9%.

Regarding `CCC(=O)N1CCC(Cc2ccccc2-c2ccncc2)(C(N)=O)C1` (stereo not drawn), the INHIBITION is recorded as 7.52%.

For `O=C(CC1CCCC1)N1C[C@H](Oc2cccnc2)[C@H]2OCCC[C@H]21`, the INHIBITION was -24.5%.

Turning to `CCOc1cc(CN(C)CCCO)ccc1OC(F)F`, the INHIBITION was 31.4%.

Regarding `Cn1ccnc1CN1C(=O)CO[C@H]2CN(CCCc3ccccc3)C[C@H]21`, the INHIBITION turned out to be 27.5%.

Regarding `COc1ccc(CN2C[C@@H]3C(CC(=O)N4CCCC4)[C@@H]3C2)cc1` (stereo partly drawn), the INHIBITION amounted to 17.4%.

Take `CCC(CC)c1cc(CNC(=O)N2CCCC(N(C)C)C2)on1` (stereo not drawn): the INHIBITION is listed as -34%.

For `Cc1nc(C)n(CC2CCCN2Cc2nnc(-c3ccco3)o2)n1` (stereo not drawn), the INHIBITION worked out at 50%.

For the molecule `Cc1ccc(C2CSCCN2C(=O)c2ccoc2C)o1` (stereo not drawn), the INHIBITION is reported as 13.3%.

As for `CS(=O)(=O)N1CCCC(Cc2cnc(Br)cn2)CC1` (stereo not drawn), the INHIBITION is on record as 37.8%.

`COc1cccc2c(=O)n(C3CCNCC3)cnc12`: the INHIBITION came to 57.3%.

As for `CCc1n[nH]c(C(=O)N2CCC3(CCCN(CCOC)C3=O)C2)c1C` (stereo not drawn), the INHIBITION came out at 41.2%.
